Laboratory results published in article PMC5540273 (PLoS ONE, 2017).

Tests used:
Details in all cases: concentration: 1 μM, replicates: in singlicate; n = 1
[1] = tested on: PIK3C2G
[2] = tested on: PIK3CA
[3] = tested on: PIK3CB
[4] = tested on: PIK3CD
[5] = tested on: PIK3CG
[6] = tested on: T1, PIK4CB
T1 construct: gene PI4KB

[7] = tested on: PIKFYVE
[8] = tested on: PIM1
[9] = tested on: PIM2
[10] = tested on: PIM3
[11] = tested on: PIP5K1A
[12] = tested on: PIP5K1C
[13] = tested on: PIP5K2B
[14] = tested on: T2, PIP5K2C
T2 construct: gene PIP4K2C

[15] = tested on: T3, PKAC-alpha
T3 construct: gene PRKACA

[16] = tested on: T4, PKAC-beta
T4 construct: gene PRKACB

[17] = tested on: PKMYT1
[18] = tested on: PKN1
[19] = tested on: PKN2
[20] = tested on: PLK1
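Further: KINOMEscan kinase panel screen.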

Row | Compound | %Inh [1] [%] | %Inh [2] [%] | %Inh [3] [%] | %Inh [4] [%] | %Inh [5] [%] | %Inh [6] [%] | %Inh [7] [%] | %Inh [8] [%] | %Inh [9] [%] | %Inh [10] [%] | %Inh [11] [%] | %Inh [12] [%] | %Inh [13] [%] | %Inh [14] [%] | %Inh [15] [%] | %Inh [16] [%] | %Inh [17] [%] | %Inh [18] [%] | %Inh [19] [%] | %Inh [20] [%]
1 | O=C(Nc1n[nH]c2nc(-c3ccccc3)ccc12)C1CC1 [SB-708999] | 9 | 11 | 0 | 41 | 5 | 0 | 28 | 0 | 16 | 0 | 46 | 84 | 12 | 34 | 4 | 0 | 0 | 11 | 0 | 16
2 | CCn1cnc2c(NCc3ccccc3)ncnc21 [SKF-96418] | 0 | 0 | 0 | 0 | 0 | 4 | 23 | 21 | 0 | 0 | 21 | 22 | 0 | 0 | 0 | 0 | 0 | 0 | 0 | 14
3 | CCOc1nccc(-c2c(-c3ccc(F)cc3)ncn2C2CCNCC2)n1 [SB-249175] | 1 | 9 | 0 | 18 | 45 | 3 | 7 | 0 | 3 | 5 | 0 | 14 | 0 | 21 | 11 | 25 | 23 | 6 | 18 | 9
4 | COC(=O)Nc1nc2ccc(Oc3ccc(CC(=O)Nc4cc(C(F)(F)F)ccc4F)cc3)cc2[nH]1 [GW680903] | 0 | 0 | 0 | 0 | 0 | 0 | 5 | 19 | 0 | 0 | 7 | 37 | 2 | 31 | 0 | 0 | 0 | 0 | 0 | 0
5 | O=C(Nc1n[nH]c2cc(-c3cccs3)ccc12)C1CC1 [SB-731284] | 1 | 3 | 35 | 0 | 27 | 0 | 9 | 0 | 0 | 0 | 21 | 96.7 | 15 | 35 | 0 | 0 | 0 | 5 | 0 | 64
6 | CN(C)CCNS(=O)(=O)c1ccc(-c2ccnc3[nH]ccc23)cc1 [GSK977620] | 0 | 0 | 0 | 9 | 8 | 0 | 0 | 1 | 0 | 0 | 8 | 32 | 0 | 0 | 98.4 | 97.7 | 14 | 9 | 56 | 0
7 | CCNC(=O)/C=C/c1n[nH]c2cc(Sc3ccccc3C(=O)NC)ccc12 | 1 | 13 | 21 | 0 | 36 | 0 | 1 | 35 | 5 | 0 | 0 | 0 | 33 | 0 | 4 | 21 | 30 | 0 | 17 | 0
8 | COc1cccc(-c2nc(-c3ccccc3)[nH]c2-c2ccncc2)c1 [SB-610250] | 0 | 0 | 0 | 0 | 0 | 13 | 63 | 1 | 0 | 0 | 0 | 38 | 39 | 8 | 0 | 0 | 0 | 0 | 0 | 0
9 | Cn1cc(-c2ccc3c(c2)CCN3C(=O)Cc2cc(F)cc(C(F)(F)F)c2)c2c(N)ncnc21 [GSK2635225] | 47 | 0 | 8 | 0 | 0 | 0 | 0 | 2 | 0 | 6 | 27 | 28 | 2 | 15 | 6 | 0 | 0 | 6 | 0 | 8
10 | Cc1cccc(Nc2nc(N[C@H]3CCCC[C@H]3N)ncc2C(N)=O)c1.Cl [GSK986310] | 0 | 0 | 0 | 0 | 3 | 0 | 0 | 43 | 56 | 88 | 0 | 63 | 9 | 12 | 19 | 29 | 16 | 34 | 9 | 1
11 | Cc1cc(-c2ccnc(Nc3cccc(C#N)c3)n2)cc(C)c1O [GSK1440913] | 24 | 1 | 0 | 47 | 67 | 97 | 90 | 0 | 0 | 0 | 11 | 70 | 61 | 94.9 | 3 | 0 | 6 | 0 | 14 | 0
12 | Cn1cc(-c2ccc3c(c2)CCN3C(=O)Cc2cc(F)cc(F)c2F)c2c(N)ncnc21 [GSK2634140] | 0 | 0 | 62 | 0 | 7 | 0 | 0 | 12 | 0 | 0 | 10 | 0 | 13 | 12 | 0 | 4 | 0 | 0 | 0 | 0
13 | O=C(Nc1n[nH]c2nc(-c3cccc(O)c3)ccc12)C1CC1 [SB-711805] | 16 | 0 | 0 | 0 | 17 | 12 | 15 | 11 | 81 | 10 | 32 | 98 | 8 | 0 | 3 | 0 | 0 | 0 | 24 | 0
14 | CN(c1ccc(NC(=O)N2CCN(CCCN3CCOCC3)CC2)cc1)c1ccnc(Nc2ccc(CS(C)(=O)=O)cc2)n1.Cl [GW830899] | 0 | 0 | 0 | 0 | 0 | 100 | 0 | 16 | 0 | 0 | 0 | 26 | 32 | 55 | 0 | 29 | 25 | 0 | 0 | 3
15 | c1ccc(Oc2ccc(Nc3ccnc4cc(-c5ccc(CN6CCCCC6)o5)ccc34)cc2)nc1 [GW567143] | 0 | 0 | 0 | 0 | 0 | 0 | 0 | 0 | 0 | 0 | 9 | 47 | 0 | 48 | 2 | 0 | 0 | 0 | 0 | 5
16 | Cc1ccc(O)cc1Nc1ccnc2cc(-c3ccc(CN4CCCCC4)o3)ccc12 [GW557777] | 16 | 0 | 0 | 0 | 0 | 0 | 0 | 0 | 2 | 7 | 0 | 0 | 0 | 0 | 5 | 0 | 0 | 0 | 0 | 0
17 | N#Cc1cnc2cc(-c3cnc(CNCCN4CCOCC4)s3)ccc2c1Nc1ccc(Oc2ccccc2)cc1 [GW664114] | 0 | 0 | 0 | 7 | 0 | 11 | 100 | 11 | 0 | 8 | 25 | 34 | 31 | 41 | 0 | 0 | 0 | 13 | 0 | 0
